Pf Dd2 growth – inhibitors of Plasmodium falciparum Dd2 growth; hit rate 4.3% among 120,000; Potency, µM (top dose mostly 28.9 µM), for the others: top-dose activity, negative = inhibition, usual class: inhibitors; P. falciparum Dd2 growth, SYBR Green, 72 h; AID 1347417; active = well fitted inhibition curve with a large enough effect;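 also: plate controls were DMSO vehicle for no effect and reference drug for full effect; nearly all actives have a fitted effect of over 65% in size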
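Infected erythrocytes (Dd2, 0.3% parasitemia, 2.5% hematocrit final) are added to compound in RPMI-1640/Albumax II medium, grown 72 h at 37C in low oxygen, then lysed with saponin/Triton-X containing SYBR Green and read by fluorescence.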
* marks the source's active call; other numbers are inactive results; i = inactive; [ ] = another dose, or the depositor's remark. This excerpt belongs to a sample that is enriched for hits. Potency is read from the fitted curve at half-maximal effect.

SMILES	Pf Dd2 growth
O=C(Cn1cccc1-c1nc(-c2ccccc2)no1)NCc1ccccc1	-12%
N#Cc1ccc(CNC(=O)[C@@H]2Cc3nc[nH]c3CN2C(=O)CCC(=O)O)cc1	9%[44.1 µM]
c1ccc(CN2CCn3c(nnc3C3CCNCC3)C2)cc1	59%[44.1 µM]
COc1ccc2c(c1)-c1nc(NC(=O)c3ccc(C)cc3)sc1CC2	11µM*
O=C(Nc1cccc(Cl)c1Cl)c1ccc2c(c1)N(Cc1cccc(Cl)c1)C(=O)c1ccccc1S2=O (stereo not drawn)	66%[0.594 µM]
CCCNC(=O)NC[C@@H]1C=C(C)[C@H](Cc2nc3ncccc3[nH]2)C[C@H]1C(C)C	i
CC1CCC2(CC1)NC(=O)N(CC(=O)NCc1ccccc1F)C2=O (stereo not drawn)	112%
CC(C)n1cc(CN2CC[C@@H](c3ccc4ccccc4c3)[C@H](O)C2)cn1	10µM*
CC(C)c1nc2c(c(-c3ccc(O)cc3)n1)CCN(C(=O)c1ccccc1Cl)CC2	i
CC(=O)N1CCC(C2CCN(Cc3cccc(F)c3F)C2)CC1 (stereo not drawn)	i
CN1C(=O)CC[C@]2(C(=O)N3CCN(c4ccc(F)cc4)CC3)CCCC[C@@H]12	-3%
O=C(Cc1ccccc1F)N1CCC(c2nc3c(nnn3Cc3cccc(Cl)c3)c(=O)[nH]2)CC1	10µM*
CC(=O)Nc1c(C)nn(-c2ccccc2)c1N1CCC(C(=O)Nc2ccc(C)cc2Cl)CC1	i
CC(=O)N1CCC(N(Cc2ccco2)C(=O)Nc2ccc(C)c(Cl)c2)CC1	1%
COc1ccc(C2C(C(=O)Nc3cccnc3)=C(C)Nc3nc(-c4ccccc4)nn32)cc1OC (stereo not drawn)	-15%
COc1ccc(NC(=O)O[C@@H]2CO[C@H]3[C@@H]2OC[C@@H]3NCc2ccc(-c3ccccc3)cc2)cc1	-10%
COc1ccc(-c2noc(-c3cccn3CC(=O)N3CCN(c4ccc(F)cc4)CC3)n2)cc1F	-8%
COc1ccc(-c2cc(-c3ccc4c(c3)CNC4=O)cn3cncc23)cc1	4.5µM*
Nc1c(C(=O)Nc2ccc(OC(F)(F)F)cc2)sc2nc3c(cc12)N1CCC3CC1	11µM*
C[C@]1(CO)C2CC[C@@H](O)[C@@H](CC(=O)N3CCCC3)[C@]2(C)CC[C@H]1OC(=O)Nc1cccc(F)c1 (stereo partly drawn)	-6%
Cc1ccc(C)c(S(=O)(=O)NCCn2c(C)cnc2C2CCC2)c1	-15%
O=C(N[C@@H]1CN(Cc2ccc(Cl)c(F)c2)C[C@H]1CO)C1CCC1	-27%
C[C@H]1CN(S(=O)(=O)c2cccc(F)c2)C[C@@H]1c1nc(-c2ccccc2)no1	i
Cc1ccccc1-c1nc(Cn2ccnc2C(C)C)c(C)o1	11µM*
COCCN1CCNc2nc(CNCc3cccc(Cl)c3)n(Cc3ccccc3)c2C1=O	i
SMILES	Pf Dd2 growth
Cc1ccn2c(Nc3ccc4c(c3)OCO4)c(-c3ccc(N(C)C)cc3)nc2c1	13µM*
COc1ccccc1-c1nnc([C@H]2CCN(Cc3ccc(F)cc3)C2)o1	i
c1coc(-c2nc3ccccn3c2Nc2ccc3c(c2)OCCO3)c1	i
COC(=O)[C@@H]1Cc2ncn(Cc3ccc(Cl)cc3)c2CN1C(=O)CC(C)(C)CC(=O)O	-18%
Cc1ccc(CNC(=O)CSc2ccc(-c3sc(-c4ccccc4)nc3C)nn2)cc1	-4%
C#CCNC(=O)[C@@H]1CCCN1[C@@H](C(=O)NC)c1ccccc1	25%[44.1 µM]
Cc1ccc(NC(=O)N(Cc2cn(C)c3ccccc23)C2CCCCC2)cc1C	3.5µM*
CCc1nc(C)c(C(=O)N2CCn3nc(C(O)Cc4ccccc4)cc3C2)o1 (stereo not drawn)	5%
Cc1noc(C)c1CCNC(=O)C1CCN(C(=O)c2ncn3c2COC(c2ccc(F)cc2)C3)CC1 (stereo not drawn)	i
CSc1ncc(C(=O)N2CCN(c3cc(C)ccc3C)CC2)c(C)n1	16%
Cc1cccc(NC(=O)Cn2nnc(C(=O)NCc3cccs3)c2N)c1	-15%
Cc1ccc(-n2ncc(C(=O)Nc3c(Cl)cccc3Cl)c2C2CCNCC2)cc1	-29%
CCN(CC)C(=O)C1CCN(C(=O)N2CC3CC(C2)[C@H]2CCCC(=O)N2C3)CC1 (stereo partly drawn)	-3%
O=C1CC2(CCN([S+](=O)([O-])c3cccc(C(F)(F)F)c3)CC2)Oc2cc(Cl)ccc21	i
O=C(CC(c1ccccc1)c1ccccc1F)NCc1cccnc1 (stereo not drawn)	-10%
Cc1ccc(CSCC(=O)N2CCN(c3ccc(F)cc3)CC2)cc1	19%
O=C(Nc1ccc(-c2nnc3n2CCCC3)cc1)C1CCC1	7%
CCOC(=O)Cn1nc(C)c(NC(=O)COc2ccc(C)c(C)c2)c1C	i
Cc1noc(C)c1-c1cnc(Nc2cccc(C(F)(F)F)c2)c2c1CCO2	-22%[44.1 µM]
CNC(=O)[C@@H](c1ccc(OC)cc1)N1CCC[C@H]1C(=O)N1CCOCC1	21%[44.1 µM]
CC(C)n1cc(CN2CCC(CO)(Cc3ccccc3Cl)CC2)cn1	-11%
O=C1OC[C@@H]2CCN(CC3CC3)Cc3ccc(F)cc3N12	i
O=C(NCc1ccco1)C1c2ccccc2C(=O)N(Cc2ccccc2)C12CCCC2 (stereo not drawn)	-17%
Cc1cccc(=O)n1CCC(=O)N1CCCn2nc(CO)cc2C1	-9%
CCCCN(C)CC(O)Cn1cc(/C=C/C(=O)c2ccc(OCC)cc2)c2ccccc21 (stereo not drawn)	3.5µM*
SMILES	Pf Dd2 growth
O=C(COc1ccc(F)c(Cl)c1)N[C@H]1C[C@@H]2OCC[C@H]12	-13%
Cc1cn(C)c(CC(=O)NCc2ccc(F)cc2)c1C(=O)O	15%
COc1ccc(NC(=O)Cn2nnc3sc4c(c3c2=O)CCC(C)C4)c(OC)c1 (stereo not drawn)	19%
O=C(Nc1ccc([C@@H](O)[C@H]2COCC(=O)N2Cc2ccc(F)cc2)cc1)c1ccccc1	i
COc1ccc(C2C=C(c3ccc(C)cc3)Nc3c(C(=O)Nc4ccccc4)cnn32)cc1 (stereo not drawn)	8.9µM*
Cc1noc2c(-c3cccnc3NCc3cnccn3)cc(-c3ccccc3)nc12	-13%[44.1 µM]
O=C(NCC1(COc2cnccn2)C[C@@H](O)[C@@H](O)C1)c1ccno1 (stereo partly drawn)	7%[44.1 µM]
Cc1cc(C)cc(NC(=O)Cn2c(=O)n(CC(=O)NCCc3ccccc3)c(=O)c3ccccc32)c1	6%
COCCNC(=O)c1ccc(-n2c(-c3ccccc3)cc3c2CCCCC3)cc1	-21%
C[C@H](C(=O)NCCN1CCOCC1)C1CC[C@@]2(C)Cc3sc(CS(=O)(=O)Cc4ccc(F)cc4)nc3[C@@H](C)[C@@H]2[C@H]1O (stereo partly drawn)	-17%
COC(=O)C1=CN(CC(=O)Nc2cccc(Br)c2)S(=O)(=O)N=C1C	i
O=C(Cc1cccc(F)c1)NCc1nnc2ccc(-c3ccc(F)cc3)nn12	-23%
COCCNC[C@@H]1C=C(C)[C@H](Cc2nnc(-c3ccc(N(C)C)cc3)o2)C[C@H]1C(C)C	3.5µM*
COCc1nnc([C@@H]2CC(F)(F)CN2Cc2ccc(OC)cc2)o1	3%
CCNC(=O)N(C1CC1)C1CCOC2(CCN(C(=O)Nc3ccccc3)CC2)C1 (stereo not drawn)	i

Assay outcomes: PubChem, National Center for Advancing Translational Sciences (NCATS)
